The sample as a whole holds a higher share of hits than the screen did.
PD-1 reverse act = activators reversing PD-1 mediated T-cell inhibition, primary screen, luminescence, primary human CD4 T cells, PD-L1 beads; CellTiter-Glo 96 h; activation, % (concentration not given with the values); 29,000 tested, under 10 active; AID 2316, 2010; call rule not given here;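 note: 0% = median vehicle wells and 100% = positive control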
NOMO-1 viab = NOMO-1 AML cell viability reduction, primary screen, STK33 inhibitor project, CellTiter-Glo luminescence; AID 2330, 2010; 37,000 tested, 7.5% active; NOMO-1 AML viability, 72 h; inhibition, % (test concentration not listed); in the data active = inhibition above about 80%; inconclusive = no clear call, values can overlap the other calls
ROS inducer = ROS inducers in U2OS cancer cells, primary screen, cell-based, H2DCF-DA fluorescence | AID 624156, 2012 | ROS induction (% of piperlongumine), % at 10 µM | 46,000 tested, 2% active | U2OS ROS induction; in the data active = ROS induction above about 79%, passing the limit was not always enough; inconclusive = no clear call, values can overlap the other calls;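 note: 0% = DMSO vehicle median and 100% = reference compound median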
* marks the source's active call; other numbers are inactive results.

For C=CCN1C(=O)C(CC(=O)Nc2ccccc2)SC1=Nc1ccc(O)cc1 (centres undefined) the results were ROS inducer 2.
O=S(=O)(NC1CCCCC1Sc1nc2ccccc2o1)c1ccc(Cl)cc1 (centres undefined) was read as ROS inducer 9.
Cc1noc(C)c1NC(=O)Nc1ccc2c(c1)CC(=O)N([C@@H](C)CO)C[C@H](C)[C@H](CN(C)Cc1ccc(-c3ccccc3)cc1)O2 was read as PD-1 reverse act -4, NOMO-1 viab 99* and ROS inducer 25.
`Cc1onc(-c2c(Cl)cccc2Cl)c1N(C)C(=O)N1CCCCC1` gave ROS inducer -13.
C[C@H](CO)N1C[C@H](C)[C@H](CN(C)C(=O)NC2CCCCC2)Oc2ccc(NC(=O)Nc3ccc(C(F)(F)F)cc3)cc2C1=O was read as PD-1 reverse act -4, NOMO-1 viab 63 and ROS inducer 35.
COc1ccc(C(Nc2ccccn2)c2ccc3ccc(C)nc3c2O)cc1C (centres undefined) was read as PD-1 reverse act -13, NOMO-1 viab 59 and ROS inducer inconclusive.
`CC(C)NC(=O)Nc1cccc2c1O[C@H](CN(C)Cc1ccc(Oc3ccccc3)cc1)[C@H](C)CN([C@@H](C)CO)C2=O` gave PD-1 reverse act 1, NOMO-1 viab -6 and ROS inducer 10.
For C[C@@H]1CN([C@H](C)CO)C(=O)CCCn2nncc2CO[C@@H]1CN(C)C(=O)c1ccc2ccn(C)c2c1 the results were ROS inducer -7.
Screening C[C@@H]1CN([C@H](C)CO)C(=O)c2cc(NC(=O)Nc3ccc(C(F)(F)F)cc3)ccc2O[C@@H]1CN(C)C(=O)Nc1ccc2c(c1)OCO2 returned PD-1 reverse act -1, NOMO-1 viab 95* and ROS inducer -1.
Screening COc1ccc(CN(C)C[C@@H]2Oc3ccc(NS(=O)(=O)c4ccc(OC)cc4)cc3CC(=O)N([C@H](C)CO)C[C@H]2C)cc1 returned PD-1 reverse act -2, NOMO-1 viab 11 and ROS inducer 11.
Screening COC(=O)c1ccccc1NC(=O)COc1ccc(C)cc1C returned PD-1 reverse act -1, NOMO-1 viab 2 and ROS inducer -1.
`COC(=O)c1ccc(NC(=O)CC2Sc3ccc(C(F)(F)F)cc3NC2=O)cc1` (centres undefined) gave PD-1 reverse act 1, NOMO-1 viab 66 and ROS inducer -3.
`Cc1ccc(-c2nc3ccccc3s2)cc1NC(=O)COc1ccccc1C` gave PD-1 reverse act 0, NOMO-1 viab 30 and ROS inducer 5.
C[C@@H]1CCCCO[C@@H](CN(C)S(=O)(=O)c2ccccc2)[C@@H](C)CN([C@H](C)CO)C(=O)c2cc(NC(=O)Nc3ccc(F)cc3)ccc2O1 was read as PD-1 reverse act -3, NOMO-1 viab 40 and ROS inducer 105*.
Screening O=C(COc1ccccc1)Nc1ccc(C(=O)c2ccccc2)cc1 returned ROS inducer 8.
`COc1ccc(S(=O)(=O)N(C)C[C@@H]2OCCCC[C@@H](C)Oc3ccc(NS(=O)(=O)c4ccc(F)cc4)cc3C(=O)N([C@H](C)CO)C[C@@H]2C)cc1` gave NOMO-1 viab 63 and ROS inducer 128*.
`C=CCNC(=O)COc1ccc(Cl)cc1Cl` gave PD-1 reverse act 1, NOMO-1 viab 115* and ROS inducer 20.
`CC1CCN(S(=O)(=O)c2cccc(C(=O)NC(C)(C)CO)c2)CC1` gave PD-1 reverse act 0, NOMO-1 viab 6 and ROS inducer 0.
For O=C(COc1ccc(Cl)cc1Cl)Nc1ncccn1 the results were NOMO-1 viab 9.
Screening CC(NC(=O)c1cnn2c(C(F)(F)F)cc(-c3cccs3)nc12)c1ccccc1 (centres undefined) returned ROS inducer 85*.
Screening Cc1ccc2ncc(-c3ccc4cc(C)ccc4n3)cc2c1 returned ROS inducer 3.
Screening CNC(=O)COc1ccc(Nc2nnc(-c3ccc(OC)cc3)c3ccccc23)cc1 returned NOMO-1 viab 14.
`Cc1[nH]c2ccccc2c1C(c1c(C)[nH]c2ccccc12)C(C)C` gave PD-1 reverse act -5, NOMO-1 viab 115* and ROS inducer -9.
Screening C[C@@H]1CN([C@@H](C)CO)C(=O)c2cc(NS(=O)(=O)c3ccccc3)ccc2O[C@H]1CN(C)Cc1ccc(C(F)(F)F)cc1 returned PD-1 reverse act -1, NOMO-1 viab 38 and ROS inducer 82*.
For CCC(C)[C@H]1C(=O)O[C@H](C(C)C)C(=O)N(C)[C@@H](C(C)C)C(=O)O[C@H](C(C)C)C(=O)N(C)[C@@H](C(C)C)C(=O)O[C@H](CC(C)C)C(=O)N1C (some centres undefined) the results were PD-1 reverse act -14, NOMO-1 viab 119* and ROS inducer -4.
`O=C(Nc1cccc(F)c1)c1cccc(-c2cc3ccccc3oc2=O)c1` gave ROS inducer -4.
Cc1cc(C)n(CCc2nc3c4ccccc4nc(=S)n3[nH]2)n1 was read as ROS inducer 18.
`COc1ccc(CN(C)C[C@H]2Oc3ccc(NC(=O)c4ccncc4)cc3C(=O)N([C@H](C)CO)C[C@@H]2C)cc1` gave PD-1 reverse act 2, NOMO-1 viab -10 and ROS inducer -9.
For Cc1nnc(NC(=O)CSc2nnc(Cc3cccn3C)n2-c2ccc(F)cc2)s1 the results were ROS inducer 5.
For C[C@@H]1CCCCO[C@H](CN(C)CC2CCCCC2)[C@@H](C)CN([C@H](C)CO)C(=O)c2cc(NC(=O)Nc3ccc(C(F)(F)F)cc3)ccc2O1 the results were PD-1 reverse act -14, NOMO-1 viab 112* and ROS inducer 95*.
`O=C(c1ccc2nc3ccccc3c(=O)n2c1)N1CCN(c2ccc(Cl)cc2)CC1` gave ROS inducer 10.
For C[C@H](CO)N1C[C@H](C)[C@H](CN(C)Cc2ccc(C(=O)Nc3ccccc3N)cc2)Oc2c(NC(=O)Nc3ccc(C(F)(F)F)cc3)cccc2C1=O the results were PD-1 reverse act -2, NOMO-1 viab 60 and ROS inducer 5.
C[C@H](CO)N1C[C@H](C)[C@H](CN(C)Cc2ccc(-c3ccccc3)cc2)Oc2c(NC(=O)C3CCCCC3)cccc2C1=O was read as PD-1 reverse act -2, NOMO-1 viab 119* and ROS inducer 54.
`Cc1ccc(C(Nc2ccccn2)c2ccc3cccnc3c2O)cc1` (centres undefined) gave NOMO-1 viab 112*.
`N#Cc1nc(-c2ccccc2F)oc1NCC1CCCO1` (centres undefined) gave ROS inducer -6.
`Cc1nn(-c2ccccc2)nc1CNS(=O)(=O)c1ccc2c(c1)OCCN2C` gave ROS inducer -9.
`CSc1ccc(C(Nc2ccccn2)c2cc(Cl)c3cccnc3c2O)cc1` (centres undefined) gave PD-1 reverse act -9, NOMO-1 viab 112* and ROS inducer inconclusive.
`COc1ccc(NC(=O)Nc2ccc3c(c2)C(=O)N([C@@H](C)CO)C[C@@H](C)[C@@H](CN(C)Cc2ccc4c(c2)OCO4)O3)cc1` gave NOMO-1 viab 9 and ROS inducer -5.
`CCOC(=O)c1c(CN2CCCCC2)n(-c2ccccc2)c2cc(Br)c(OC)cc12` gave PD-1 reverse act -1, NOMO-1 viab 40 and ROS inducer 121*.
`Cc1ccc(-c2nnc(-n3cnc4cc(C)c(C)cc43)c3ccccc23)cc1` gave PD-1 reverse act 1, NOMO-1 viab 42 and ROS inducer 28.
CCOc1ccc(NC(=S)NC(c2ccccc2)c2ccccc2)cc1 was read as ROS inducer 11.
